Compound activity as filed in PubChem BioAssay.
Tau FP inhib = blocks human tau fibril formation measured by polarization; P10636; K18 P301L tau heparin fibrillization, Alexa594 FP, 6 h; Potency, µM (top dose mostly 57.7 µM), most hits filed as inhibitors; actives 0.39% (n = 280,000); AID 1468; also: nearly all actives have a fitted effect of over 55% in size
Target sequence (P10636 561-689 P618L limits assumed): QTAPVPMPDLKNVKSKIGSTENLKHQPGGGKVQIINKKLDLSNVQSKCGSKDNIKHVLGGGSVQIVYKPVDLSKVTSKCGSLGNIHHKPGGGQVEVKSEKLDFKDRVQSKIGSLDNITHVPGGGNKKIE
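Human K18 P301L fragment (15 uM unlabeled plus 0.24 uM Alexa 594-labeled) in 100 mM sodium acetate pH 7 with compound, aggregation induced by 20 uM heparin for 6 hr at 37 C. ThT (30 uM) added for 1 hr, then Alexa 594 FP read.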
Tau ThT inhib = inhibitors of human tau fibril formation, thioflavin T binding. P10636. actives 2.1% (n = 270,000). recombinant tau K18 P301L, heparin-induced fibrillization, ThT fluorescence. Potency, µM (highest dose often 57.4 µM), usual class: inhibitors; also: nearly all actives have a fitted effect of over 55% in size
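In this qHTS, human K18 P301L tau is incubated with compound and heparin for 6 hr at 37 C, and Thioflavin T fluorescence then reports fibril load.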
TRb-SRC2 inh = disrupts binding of human TR beta to SRC2. AID 1469. Potency, µM (titrated, usually from 106 µM), actives largely listed as inhibitors. TRbeta-SRC2 peptide binding, fluorescence polarization; receptor liganded with 1 µM T3. actives 0.065% (n = 280,000); also: nearly all actives have a fitted effect of over 50% in size
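Quantitative HTS by FP: 0.6 uM TRb LBD, 20 nM labeled SRC2 20-mer, 1 uM T3, 5% DMSO; 5 hr ambient incubation; % activity per concentration and potencies from concentration series.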
Tau fluor cs = counter-screen for tau fibril formation inhibitors | actives 0.93% (n = 280,000) | Potency, µM (series often up to 57.7 µM) | tau K18 P301L (four-repeat tau fragment) Alexa594 fluorescence, heparin fibrillization; also: nearly all actives have a fitted effect of over 55% in size
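Human K18 P301L tau (15 uM unlabeled plus 0.24 uM Alexa 594-labeled, final) in 100 mM sodium acetate pH 7 was mixed with compound and 20 uM heparin and incubated 6 hr at 37 C.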
GoLoco inh red = RGS12 GoLoco-Gai1 interaction inhibition; AID 880; actives 0.44% (n = 230,000); Potency, µM (titrated, usually from 61.6 µM), hits mostly inhibitors; P63096; Gai1:RGS12 GoLoco peptide FP, rhodamine, 10 min; active = well fitted inhibition curve with a large enough effect, not every such curve was filed as active; inactive = no such curve, though single readings can be large or run the other way; also: nearly all actives have a fitted effect of over 30% in size
Target sequence (P63096 whole entry, looked up): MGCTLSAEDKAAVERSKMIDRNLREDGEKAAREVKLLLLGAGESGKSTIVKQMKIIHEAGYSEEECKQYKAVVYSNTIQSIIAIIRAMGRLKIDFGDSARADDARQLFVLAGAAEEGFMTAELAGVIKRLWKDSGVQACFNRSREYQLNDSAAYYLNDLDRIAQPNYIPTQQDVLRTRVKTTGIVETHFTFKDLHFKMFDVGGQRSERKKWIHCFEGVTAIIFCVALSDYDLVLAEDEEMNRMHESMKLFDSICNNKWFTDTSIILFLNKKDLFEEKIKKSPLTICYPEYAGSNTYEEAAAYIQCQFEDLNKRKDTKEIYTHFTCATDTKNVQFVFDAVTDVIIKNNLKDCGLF
TR SRC2 fluor cs = alters Texas Red total fluorescence, flagging assay interference; Potency, µM (highest dose often 106 µM); TRb/SRC2 Texas Red total fluorescence interference; actives 0.29% (n = 280,000); AID 1479; active = well fitted curve in either direction with a large enough effect; inconclusive = small, poorly fitted or top-dose-only effect
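Human TRb ligand-binding domain at 0.6 uM with 20 nM Texas Red SRC2 peptide in Tris buffer containing 1 uM T3 and 5% DMSO, incubated with compound 5 h at ambient temperature. Total fluorescence (555/632 nm) calculated as parallel + 2 × perpendicular.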
Large screens that a line does not name were inactive; ! = not active in a repeat; [ ] = another dose, or the depositor's remark. This is a sample that favours compounds with a hit; in the whole collection about 3.1% have one here. Unless noted, calls follow the shape of the dose curve; as a rule, active = well fitted curve in the direction sought with a large enough effect; inconclusive = small, poorly fitted or top-dose-only effect, or another doubt; inactive = no such curve, though single readings can be large; an effect the other way counts as inactive or inconclusive.

Cc1cc(C)c(S(=O)(=O)/N=C2/C=C(SCC(=O)O)C(=O)c3ccccc32)cc1C	Tau FP inhib 10µM, Tau ThT inhib 7.1µM, TRb-SRC2 inh inconclusive, Tau fluor cs inconclusive
CC1(OC(=O)c2cccs2)C(=O)C=C2C=C(c3ccc(C#N)cc3)OC=C2C1=O (stereo not drawn)	Tau FP inhib inconclusive, Tau ThT inhib 28.2µM
O=C(NCc1nc2ccccc2[nH]1)c1ccc(S(=O)(=O)N2CCOCC2)cc1	none
O=C(COC(=O)c1ccc(Cl)nc1)Nc1ncc(Cl)cc1Cl	none
O=C(/C=C/c1ccc(O)c(O)c1)O[C@H](Cc1ccc(O)c(O)c1)C(=O)O	Tau FP inhib inconclusive, Tau ThT inhib 13µM, TRb-SRC2 inh inconclusive, Tau fluor cs 14µM[quencher], GoLoco inh red 16µM, TR SRC2 fluor cs 25µM[quencher]
CCOC(=O)c1ccc(N2NC(=O)/C(=C/c3ccc(OC(=O)c4ccco4)c(OC)c3)C2=O)cc1	Tau ThT inhib 22µM, Tau fluor cs inconclusive
O=C(O)CCn1c(SCc2cccc3ccccc23)nc2ccccc21	none
Brc1ccc(C=Nc2ccc(Nc3ccccc3)cc2)s1	Tau FP inhib inconclusive, Tau ThT inhib 10µM, Tau fluor cs 11µM[quencher]
Cc1ccc(N2CCN(c3ccc(NCc4nc5ccccc5n4C)cc3)CC2)cc1	Tau ThT inhib 2.5µM, Tau fluor cs inconclusive
O=C(Nc1nnc(COc2ccccc2F)s1)Nc1ccccc1F	Tau FP inhib 14µM, Tau fluor cs inconclusive (no result: Tau ThT inhib)
O=[N+]([O-])c1ccc(O)c(-c2nc(-c3ccccc3)c(-c3cccs3)[nH]2)c1	Tau ThT inhib 20µM, Tau fluor cs 11µM[quencher]
CC1=NN(c2cccc(C(=O)O)c2)C(=O)/C1=C\C=C\c1ccco1	Tau FP inhib inconclusive, Tau ThT inhib 14µM, Tau fluor cs inconclusive
Nc1ccc2nc(-c3ccc(N)c(Cl)c3)[nH]c2c1	Tau FP inhib inconclusive, Tau ThT inhib inconclusive, Tau fluor cs inconclusive, TR SRC2 fluor cs inconclusive
COc1ccc2c(c1)c(=O)c(C(=O)c1ccc(C)c(C)c1)cn2CC(=O)Nc1ccc2c(c1)OCCO2	Tau FP inhib inconclusive (no result: GoLoco inh red)
CC(=O)c1ccc(N2CCN(C(=O)CS(=O)(=O)c3cccc4nsnc34)CC2)cc1	none (no result: GoLoco inh red)
N#C/C(=C/c1ccc(N2CCCCC2)o1)C(=O)Nc1ccc2ccccc2c1	Tau ThT inhib 12.6µM, Tau fluor cs inconclusive
CCN(CC)c1cc(C)c2cc(NC(=O)/C=C/c3ccccc3OC(C)C)ccc2n1	Tau FP inhib inconclusive, Tau ThT inhib inconclusive, Tau fluor cs 7.9µM[quencher] (no result: GoLoco inh red)
CC(=O)Nc1ccc(-c2ccccc2)s1	GoLoco inh red 17.8µM
O=C(/N=C1\NC(=O)C(F)(C(F)(F)F)S1)NC1CCCCC1 (stereo not drawn)	Tau FP inhib inconclusive, Tau ThT inhib 25.1µM
Clc1ccc(-c2nc3ccccn3c2Nc2ccc3c(c2)OCCO3)s1	Tau ThT inhib inconclusive, Tau fluor cs 6.3µM[quencher] (no result: GoLoco inh red)
NNc1nc2sc3c(c2c(=O)n1-c1ccccc1)CCCC3	Tau ThT inhib inconclusive
CCN(CC)S(=O)(=O)c1ccc(/C=C/C(=O)OCC(=O)Nc2cccc3ccccc23)cc1	none
Cc1ccc(NC(=O)CC2C(=O)NCCN2C(=S)Nc2ccccc2)c(C)c1 (stereo not drawn)	none
NS(=O)(=O)c1ccc(N/C=C/C(=O)c2ccc(Br)cc2)cc1	none
C=CCc1cccc(CNc2nc3ccccc3n2C(C)C)c1O	Tau fluor cs 11.2µM[quencher]
CCOc1ccccc1NC(=O)C(OC(=O)c1ccc(O)cc1)c1ccccc1 (stereo not drawn)	Tau FP inhib 22µM, Tau fluor cs inconclusive
COc1ccc(S(=O)(=O)N2c3cc(Cl)ccc3Oc3nc4ccccc4nc32)cc1	Tau FP inhib inconclusive
O=C(Cc1ccc(-n2c(=O)[nH]c3ccccc3c2=O)cc1)N1CCN(c2ccccc2)CC1	none
CCN(CC)CCCN1C=C2C(=O)C(C)(OC(=O)C3CCCC3)C(=O)C(c3ccccc3)=C2C=C1CCCC(=O)OC (stereo not drawn)	none
CCN(CC)CCNC(=O)c1ccc2c(c1NCCO)C(=O)c1ccccc1C2=O	Tau ThT inhib 16µM, Tau fluor cs inconclusive
CC(=O)c1ccc(N2CCC(c3cc(-c4ccc(Cl)cc4Cl)n[nH]3)CC2)c([N+](=O)[O-])c1	Tau FP inhib inconclusive, Tau ThT inhib 13µM, Tau fluor cs inconclusive
O=C(CSc1nc(-c2ccc(F)cc2)[nH]c1-c1ccccc1)Nc1ccccc1	Tau FP inhib inconclusive, Tau fluor cs inconclusive (no result: GoLoco inh red)
COc1ccc(S(=O)(=O)NCCSc2nnnn2-c2ccccc2)cc1OC	Tau fluor cs inconclusive, TR SRC2 fluor cs 8.91µM[quencher] (no result: GoLoco inh red)
CCOC(=O)C1=C(C)OC2(O)c3ccccc3C(=O)C12O (stereo not drawn)	Tau FP inhib 1.41µM, Tau ThT inhib 2µM
CN(C)c1ncc(S(=O)(=O)c2ccc(Cl)cc2)c(-c2ccc(Cl)cc2Cl)n1	none
Cc1onc(-c2ccccc2Cl)c1C(=O)NCc1cccs1	none
CCCCC/C=C\C/C=C\C/C=C\C=C\[C@@H](O)CCCC(=O)O	Tau ThT inhib inconclusive
CC(C)=CCc1c(O)ccc(C(=O)Cc2ccccc2)c1O	Tau FP inhib 14.1µM, Tau fluor cs inconclusive
CC1CC(OC(=O)C(O)c2ccccc2)CC(C)(C)C1 (stereo not drawn)	none
Cn1c(C(=O)O)c(C=O)c2ccccc21	none
COc1ccc(N2CCN(CC(O)c3c[nH]c4ccc(OC)cc34)CC2C)cc1 (stereo not drawn)	Tau ThT inhib inconclusive, Tau fluor cs inconclusive
CCOc1ccccc1Nc1nc(-c2sc(NC(=O)c3ccc([N+](=O)[O-])cc3)nc2C)cs1	Tau FP inhib inconclusive, Tau ThT inhib 3.5µM, Tau fluor cs 7.9µM[quencher]
CN1C2C=C3C(C#N)=C(N)C(C#N)(C#N)[C@@H](c4cccs4)C3C1CC2 (stereo partly drawn)	Tau FP inhib inconclusive, Tau ThT inhib 20µM
Cc1ccccc1-n1c(/C=C/c2c(C)n(C)c3ccccc23)nc2ccccc2c1=O	Tau fluor cs inconclusive (no result: GoLoco inh red)
Cn1c(N=Nc2ccc(N3CCOCC3)cc2)[n+](C)c2ccccc21	Tau FP inhib 14.1µM, Tau ThT inhib 1µM, Tau fluor cs 3.98µM[quencher]
CN1CCN(C(=O)c2cnn(-c3ccccc3)c2C2CCN(C(=O)OC(C)(C)C)CC2)CC1	TR SRC2 fluor cs inconclusive (no result: GoLoco inh red)
CC/C=C\C/C=C\C/C=C\CCCCCCCC(=O)O	Tau FP inhib inconclusive, Tau ThT inhib 28µM!
O=C1NC(=S)S/C1=C\c1cc2ccccc2nc1N1CCCCC1	Tau ThT inhib 14.1µM, Tau fluor cs inconclusive
Cc1cccn2c(=O)c3cc(C#N)c(=N)n(Cc4ccncc4)c3nc12	none
CC(=O)C(C(C)=O)C1(O)C(=O)c2ccccc2C1=O	Tau FP inhib inconclusive, Tau ThT inhib 2.8µM, TRb-SRC2 inh inconclusive
Cc1ccc(-c2noc(CN(C(=O)c3ccc(C(C)(C)C)cc3)C(C)C)n2)cc1	none (no result: GoLoco inh red)
O=C(CCC(=O)N/N=C/c1ccc(Br)s1)NCc1ccccc1	none
O=C(Cn1c2[n+](c3ccc(C(F)(F)F)cc31)CCCCC2)Nc1ccccc1	GoLoco inh red 3.2µM
COc1cccc(NC(=O)COC(=O)c2c3c(nc4ccccc24)CCC(C)C3)c1 (stereo not drawn)	Tau fluor cs inconclusive
CC(C)Cn1nc(C(=O)OCC(=O)NCC(F)(F)F)c2ccccc2c1=O	none
